According to PubChem BioAssay (EPA / NIEHS):
“And” between values parts separate entries of the source, which are not always exact repeats. Identical values can stand only once. Some structures have more than one record in an assay (separate samples or runs), and their calls can disagree. The source made the active and inactive calls. How the source made its calls: active means hit-call score of the fitted dose curve at least 0.9, where 1 is the maximum; inactive means score below 0.9.

Key:
Conditions in all cases: mRNA level, 48 h; actives raise or lower the signal
[1] = read-out: Interleukin 6 (IL6), IL6 (gene 3569); assay: LTEA_HepaRG_IL6: Life Technologies and Expression Analysis (LTEA) Assay for Interleukin 6 (IL6) using HepaRG (AID 2283509)
Summary of the method: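 Changes in IL6 mRNA, up or down relative to 0.5% DMSO controls, were derived from concentration-response curves in human HepaRG cells treated for 48 h at up to 100 uM, with ACTB, GAPDH and POLR2A as normalizers.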

[2] = read-out: Interleukin 6 Receptor (IL6R), IL6R (gene 3570); assay: LTEA_HepaRG_IL6R: Life Technologies and Expression Analysis (LTEA) Assay for Interleukin 6 Receptor (IL6R) using HepaRG (AID 2283510);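 on AC50: differentiated human HepaRG liver cells in serum-free induction medium; TaqMan qRT-PCR signal normalized to ACTB GAPDH and POLR2A housekeeping genes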
Summary of the method: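 IL6R transcript level by qRT-PCR after 48 h chemical exposure (8-point, half-log, max 100 uM, 0.5% DMSO vehicle) of HepaRG cells in serum-free induction medium. Normalized to three housekeeping genes; curves fitted in both directions relative to DMSO.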

[3] = read-out: Potassium channel subfamily K member 1 (KCNK1), KCNK1 (gene 3775); assay: LTEA_HepaRG_KCNK1: Life Technologies and Expression Analysis (LTEA) Assay for Potassium channel subfamily K member 1 (KCNK1) using HepaRG (AID 2283511)
Summary of the method: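 Human HepaRG cultures receive test chemicals for 48 h in 0.5% DMSO, top concentration 100 uM with half-log dilutions. Induction or suppression of KCNK1 mRNA relative to DMSO is derived by bidirectional fitting of qRT-PCR data.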

[4] = read-out: Keratin 19 (KRT19), KRT19 (gene 3880); assay: LTEA_HepaRG_KRT19: Life Technologies and Expression Analysis (LTEA) Assay for Keratin 19 (KRT19) using HepaRG (AID 2283512)
Summary of the method: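 KRT19 transcript levels, measured by Fluidigm qRT-PCR against three housekeeping genes, are fitted for gain or loss of signal relative to DMSO. Human HepaRG cells receive test chemicals (top 100 uM, half-log steps, 0.5% DMSO) for 48 hours.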

[5] = read-out: JUN Transcription Factor, JUN (gene 3725); assay: LTEA_HepaRG_JUN: Life Technologies and Expression Analysis (LTEA) Assay for JUN Transcription Factor using HepaRG (AID 2283513)
Summary of the method: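 mRNA measured by TaqMan qRT-PCR after 48 h chemical exposure of HepaRG cultures; normalization to three housekeeping genes. Duplicate eight-point half-log curves from 100 uM in 0.5% DMSO; gain or loss fitted against DMSO baseline.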

[6] = read-out: Lipase C (LIPC), LIPC (gene 3990); assay: LTEA_HepaRG_LIPC: Life Technologies and Expression Analysis (LTEA) Assay for Lipase C (LIPC) using HepaRG (AID 2283514)
Summary of the method: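 In this multiplexed gene-expression screen, human HepaRG cultures received test chemicals for 48 h across eight concentrations with 100 uM highest, in duplicate. Values reflect LIPC mRNA induction or suppression versus DMSO vehicle, from normalized qRT-PCR.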

[7] = read-out: Lipoprotein lipase (LPL), LPL (gene 4023); assay: LTEA_HepaRG_LPL: Life Technologies and Expression Analysis (LTEA) Assay for Lipoprotein lipase (LPL) using HepaRG (AID 2283515)
Summary of the method: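 Concentration-response testing used half-log steps from 100 uM in 0.5% DMSO on human HepaRG cells, 48 h, duplicate wells. Phenobarbital 1 mM served as induction control; LPL mRNA was normalized to ACTB, GAPDH, POLR2A.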

[8] = read-out: MicroRNA 122 (MIR122), gene 406906; assay: LTEA_HepaRG_MIR122: Life Technologies and Expression Analysis (LTEA) Assay for MicroRNA 122 (MIR122) using HepaRG (AID 2283516); further: the transcript read is the microRNA miR-122
Summary of the method: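 Expression measured by microfluidic qRT-PCR with three housekeeping genes for normalisation, after 48 h treatment of HepaRG cultures. Eight concentrations (top 100 uM, half-log steps, 0.5% DMSO vehicle) in duplicate; gain or loss fitted relative to vehicle.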

[9] = read-out: matrix metalloproteinase-10 (MMP10), MMP10 (gene 4319); assay: LTEA_HepaRG_MMP10: Life Technologies and Expression Analysis (LTEA) Assay for matrix metalloproteinase-10 (MMP10) using HepaRG (AID 2283517)
Summary of the method: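 In differentiated HepaRG cultures kept in 0.5% DMSO, test chemicals act for 48 h over an eight-point range with a top dose of 100 uM. Expression is then quantified by TaqMan RT-PCR against ACTB, GAPDH and POLR2A.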

MYC, MYC (gene 4609) = assay: LTEA_HepaRG_MYC: Life Technologies and Expression Analysis (LTEA) Assay for MYC using HepaRG (AID 2283518)
Summary of the method: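 HepaRG, ~100,000 cells/well, collagen I; 48 h plating; serum-free induction medium; 48 h dosing, duplicate, 100 uM top, half-log, 0.5% DMSO; total RNA → qRT-PCR MYC; gain/loss fit vs DMSO.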

Measured: AC50

CC(C)Oc1cc(-n2nc(C(C)(C)C)oc2=O)c(Cl)cc1Cl
active: [4] 50 µM | [6] 50 µM | [7] 85.5 µM | [8] 50 µM | MYC, MYC (gene 4609) 89.1 µM
inactive: [1] | [2] | [3] | [5] | [9]

CCCCOC(=O)c1ccccc1C(=O)OCCCC
inactive: all assays above

O=C(Nc1ccccc1)Nc1ccnc(Cl)c1
active: [1] 93.9 µM | [2] 76.2 µM | [4] 28.1 µM | [6] 24 µM | [7] 81.8 µM
inactive: all other assays above

CN(C)C(=S)SSC(=S)N(C)C
inactive: all assays above

CCNc1nc(Cl)nc(NCC)n1
inactive: all assays above

COc1nc(NC(C)C)nc(NC(C)C)n1
active: [4] 39.4 µM
not listed: [8]
inactive: all other assays above

CCCCC(CC)COC(=O)c1ccccc1C(=O)OCC(CC)CCCC (stereo not given)
inactive: all assays above

CC1=C(C(=O)Nc2ccccc2)SCCO1
active: [2] 50 µM | [4] 41.7 µM | [6] 39.5 µM | [7] 36.5 µM
not listed: [8]
inactive: all other assays above

C=CCC1=C(C)C(OC(=O)C2C(C=C(C)C)C2(C)C)CC1=O (stereo not given)
active: [1] 50 µM and 74.3 µM | [4] 50 µM and 88.1 µM and 40.4 µM | [6] 84 µM
inactive: [1] | [2] | [3] | [5] | [6] | [7] | [9] | MYC, MYC (gene 4609)

CCc1nn(C)c(C(=O)NCc2ccc(C(C)(C)C)cc2)c1Cl
inactive: [2] | [5]
active: [1] 1.37 µM | [3] 9.92 µM | [4] 0.616 µM | [6] 0.58 µM | [7] 2.22 µM | [9] 26.5 µM | MYC, MYC (gene 4609) 5.39 µM

Cc1c(F)c(F)c(COC(=O)C2C(/C=C(\Cl)C(F)(F)F)C2(C)C)c(F)c1F (stereo not given)
not listed: [8]
inactive: all other assays above

CCCCNC(=O)n1c(NC(=O)OC)nc2ccccc21
inactive: all assays above

COC(=O)C=C(C)OP(=O)(OC)OC
not listed: [8]
inactive: all other assays above

CC(Oc1ccc(Cl)cc1Cl)C(=O)O (stereo not given)
not listed: [8]
inactive: all other assays above

COc1cnc(OC)n2nc(NS(=O)(=O)c3c(OCC(F)F)cccc3C(F)(F)F)nc12
inactive: all assays above

CCCN(CCC)c1c([N+](=O)[O-])cc(S(N)(=O)=O)cc1[N+](=O)[O-]
active: [1] 93.1 µM and 85.4 µM and 91 µM | [2] 68.4 µM and 70 µM | [3] 93.5 µM | [4] 93.8 µM and 72.5 µM | [5] 94.2 µM and 79.3 µM and 74.8 µM | [7] 50 µM | [9] 74.1 µM | MYC, MYC (gene 4609) 86.2 µM
inactive: [2] | [3] | [4] | [6] | [7] | [9] | MYC, MYC (gene 4609)

CNC(=S)S
not listed: [8]
inactive: all other assays above

CNC(=O)ON=CC(C)(C)SC
not listed: [8]
inactive: all other assays above

CO/C=C(/C(=O)OC)c1ccccc1Oc1cc(Oc2ccccc2C#N)ncn1
inactive: [2] | [3] | [5]
active: [1] 81.4 µM and 80.9 µM and 82.8 µM | [4] 61.1 µM and 37.1 µM and 50 µM | [6] 80.8 µM and 75.3 µM and 71.2 µM | [7] 82.4 µM and 82.1 µM and 85.2 µM | [9] 81 µM and 66.5 µM and 34.6 µM | MYC, MYC (gene 4609) 77.8 µM and 90 µM and 90.3 µM

COP(N)(=O)SC (stereo not given)
inactive: all assays above

CS/C(C)=N/OC(=O)N(C)SN(C)C(=O)O/N=C(\C)SC
inactive: all assays above

CC1COC(Cn2cncn2)(c2ccc(Oc3ccc(Cl)cc3)cc2Cl)O1 (stereo not given)
active: [1] 31.9 µM | [3] 33.1 µM | [4] 12.9 µM | [5] 62.4 µM | [6] 12 µM | [7] 12.4 µM | [9] 30.8 µM | MYC, MYC (gene 4609) 23.9 µM
inactive: [2]

CCCCNC(=O)OCC#CI
not listed: [8]
inactive: all other assays above

CCON=C(CC)C1=C(O)CC(c2c(C)cc(C)cc2C)CC1=O (stereo not given)
inactive: all assays above
